The results in this text go back to PubChem BioAssay (NCATS).

Assay [1] deals with HEK293. Kind of assay: Cytotoxic Profiling of Annotated Libraries Using Quantitative High-Throughput Screening (AID 1296008). As to conditions: Five cell lines viability, CellTiter-Glo ATP luminescence, 48-72 h; max response: stronger effect = lower value. In a few lines:
(§1)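 Cytotoxicity was measured as CellTiter-Glo ATP luminescence, read after 10 min at room temperature. Compound treatment of the cells lasted 48 or 72 hr at 37 degrees Celsius in a qHTS format.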
Background: Cellular ATP, detected with luciferase, serves as a proxy for viable cell number.

Assay [2] has as its system HaCat. The assay is described as above. As to conditions: Five cell lines viability, CellTiter-Glo ATP luminescence, 48-72 h; max response: stronger effect = lower value. The procedure, abridged: as §1
Assay [3] concerns KB-3-1. The description is as above. As to conditions: Five cell lines viability, CellTiter-Glo ATP luminescence, 48-72 h; max response: stronger effect = lower value. The procedure, abridged:
as §1

For assay [4], the system named is NIH3T3. The assay is described as above. As to conditions: Five cell lines viability, CellTiter-Glo ATP luminescence, 48-72 h; max response: stronger effect = lower value. In a few lines: as §1
The subject of assay [5] is HACAT. Kind of assay: qHTS assay to identify novel small-molecules to repurpose for Merkel cell carcinoma treatment (AID 1296009). The following applies: MCC and control cell lines, CellTiter-Glo viability, 72 h. The procedure, abridged: (§2)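 Cell viability, measured as CellTiter-Glo luminescence, was normalized between DMSO and no-cell wells. The cells had been exposed to 8- or 11-point compound dilutions for 72 hr at 37 degree celsius.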
On the technique in general: qHTS replaces the single test concentration by a dilution series.

The subject of assay [6] is HEK293T. The assay is described as above. The following applies: MCC and control cell lines, CellTiter-Glo viability, 72 h; at 44.8 µM (top of the series). In a few lines: as §2
Assay [7] deals with MCC-13. The assay is described as above. As to conditions: MCC and control cell lines, CellTiter-Glo viability, 72 h; series mostly up to 46 µM. The procedure, abridged: as §2
Assay [8] relates to MKL-1. The description is as above. The following applies: MCC and control cell lines, CellTiter-Glo viability, 72 h; series mostly up to 46 µM. In a few lines:
as §2

The subject of assay [9] is MKL-2. The description is as above. The following applies: MCC and control cell lines, CellTiter-Glo viability, 72 h; series mostly up to 46 µM. The procedure, abridged:
as §2

Assay [10] relates to MCC-26. The description is as above. The following applies: MCC and control cell lines, CellTiter-Glo viability, 72 h; series mostly up to 46 µM. In a few lines: as §2
[11] abbreviates: at 44.8 µM (top of the series) unless noted.

“And” between values parts separate entries of the source, which are not always exact repeats. Identical values can stand only once. Inconclusive results are not listed. Where a structure was tested more than once in an assay, its records may differ in their call. The source made the active and inactive calls. Calls follow the shape of the dose curve; as a rule, active = well fitted inhibition curve with a large enough effect; inconclusive = small, poorly fitted or top-dose-only effect; inactive = flat fitted curve, though single readings scatter.
% is scaled to controls: 0 for no effect and ±100 for the full control effect; potency is read from the fitted curve at half-maximal effect.
Also: nearly all actives have a fitted effect of over 60% in size.

Turning to `c1ccc([C@H]2CN3CCSC3=N2)cc1`, the max response in assay [1] is -11.1% (inactive); in assay [2], 1.22% (inactive); in assay [3], -2.88% (inactive) and 1.89% (inactive); in assay [4] it was 1.43% (inactive) and 2.53% (inactive). In addition, the compound was called inactive in [1], in assay [2], in [5] (setting [11]) and in [6]. The Potency entry in [7], in assay [8] and in assay [9] was “inactive” throughout.

For the compound `Cc1[nH]c(=O)c(C#N)cc1-c1ccncc1`, the max response in assay [1] was -9.35% (inactive); in assay [2], 4.3% (inactive) and 4.05% (inactive) and -9.78% (inactive); in assay [3], 6.66% (inactive) and -5.96% (inactive) and -18.3% (inactive); in [4] it was 0.936% (inactive). Also, the call in assay [1], in [4] and in assay [6] was inactive. Besides, the Potency result in assay [7], in assay [10], in assay [8] and in assay [9] was “inactive” each time.

Consider `CN(C(=O)c1ccc(F)cc1C(F)(F)F)C1CCN(c2nnc(-c3ccnn3C)c3ccccc23)CC1`, for which the max response in assay [1] is -60.8% (inactive); in assay [2] it was -6.53% (inactive); in assay [3], -19.8% (inactive); in assay [4] it was -30.1% (inactive) and 3.56% (inactive). The compound was called inactive in assay [2] and in assay [5] (setting [11]). Also, the Potency result in assay [7], in assay [10], in assay [8] and in assay [9] was “inactive” each time.

With `CCc1ccc(CCOc2ccc(CC3SC(=O)NC3=O)cc2)nc1` (stereo not given), the max response in assay [1] is -6.03% (inactive); in assay [3], -8.26% (inactive) and 7.14% (inactive); in [4] it was 0.801% (inactive). The compound was called inactive in assay [1], in assay [2], in assay [4], in [5] (setting [11]) and in assay [6]. Also, the Potency entry in [7], in [8] and in assay [9] was “inactive” each time.

Regarding `CC(C)NCC(O)COc1ccc(COCCOC(C)C)cc1` (stereo not given), the max response in assay [1] was 4.07% (inactive) and -17.2% (inactive); in assay [2], -3.77% (inactive); in [3] it was 14.8% (inactive) and -14.7% (inactive) and -10.9% (inactive); in assay [4] it was 4.85% (inactive). Also, the outcome in assay [2], in [4] and in [5] (setting [11]) was inactive. In addition, the Potency result in assay [7], in assay [10], in assay [8] and in assay [9] was “inactive” throughout.

Turning to `CN1CCN(CCCN2c3ccccc3Sc3ccc(C(F)(F)F)cc32)CC1`, the Potency is 23.7 µM (active) in [1]; 10.6 µM (active) and inactive in [9]. In addition, the result in assay [1], in [2], in [3], in assay [5] (setting [11]) and in assay [6] was inactive. In addition, the values for the max response in assay [2], in assay [3] and in [4] were -7.86% (inactive), -5.37% (inactive) and -0.173% (inactive), respectively. For the same compound, the Potency entry in [7] and in assay [8] was “inactive” in each case.

On to `O=C(Nc1nc2ccccc2n1CCN1CCOCC1)c1cccc([N+](=O)[O-])c1`, for which the call in assay [1], in assay [2], in assay [4], in assay [5] (setting [11]) and in assay [6] was inactive. The max response in assay [3] is 4.26% (inactive). In addition, the Potency result in assay [7] and in [10] was “inactive” each time.

For `CCN(CC)CCCC(C)Nc1ccnc2cc(Cl)ccc12` (stereo not given), the call in assay [1], in assay [2], in [3], in assay [4], in assay [5] (at 9.27 µM (top of the series)) and in assay [5] (at 17.4 µM (top of the series)) was inactive. Moreover, the compound was classed as inactive in [5] (at 44.8 µM (top of the series)) and in [6]. The max response in [3] is -0.795% (inactive) and 2.69% (inactive); in [4], -0.66% (inactive). In addition, the Potency result in assay [7] and in assay [8] was “inactive” throughout.

As for `O=c1n(CCCN2CCN(c3cccc(Cl)c3)CC2)nc2ccccn12`, the max response was 2.07% (inactive) and 1.71% (inactive) in [1]; -8.88% (inactive) in assay [2]; -0.946% (inactive) and 1.57% (inactive) in assay [3]; 3.22% (inactive) and 3% (inactive) in assay [4]. Also, the outcome in assay [2] and in [5] (setting [11]) was inactive. For the same compound, the Potency result in assay [7], in assay [10], in assay [8] and in [9] was “inactive” each time.

Take `COc1ccc(-c2c(-c3ccc(O)cc3O)n[nH]c2C)cc1`: the Potency in assay [1] was 27 µM (active). Also, the outcome was “inactive; activator” in assay [2] and “inactive; activator [at 92 µM]” in assay [5] (setting [11]). Moreover, the max response was -14.6% (inactive) in assay [3] and -24.1% (inactive) in [4]. The Potency result in assay [7], in [10], in assay [8] and in assay [9] was “inactive” in each case.

Take `CCOc1cc(C=C2C(=O)N(c3ccccc3)N=C2C)cc(Cl)c1OCC(=O)OC`: the max response in assay [1] was 0.832% (inactive); in [3] it was 4.4% (inactive); in assay [4], -3.61% (inactive). The result in [2] and in assay [5] (setting [11]) was inactive. Also, the Potency result in assay [7], in [10], in [8] and in assay [9] was “inactive” in each case.

Take `O=C(O)COCCN1CCN(C(c2ccccc2)c2ccc(Cl)cc2)CC1` (stereo not given): the max response in [1] was 0.378% (inactive) and -0.675% (inactive); in assay [2] it was -5.21% (inactive) and -2.14% (inactive); in assay [3] it was 6.76% (inactive) and 8.88% (inactive); in assay [4], -0.466% (inactive). The outcome in assay [4] was inactive. Moreover, the Potency result in assay [7], in assay [10], in assay [8] and in [9] was “inactive” in each case.

In the case of `COc1cc2c(cc1OC)CN(CCc1ccc(NC(=O)c3cccc4c(=O)c5cccc(OC)c5[nH]c34)cc1)CC2`, the Potency in assay [1] was 11.8 µM (active) and 7.31 µM (active); in assay [9] it was 16.6 µM (active). Besides, the compound was called inactive in assay [2], in [4] and in assay [5] (setting [11]). Further, the max response in assay [3] is 4.69% (inactive) and -0.508% (inactive); in [4], 3.98% (inactive). Moreover, the Potency entry in [7], in assay [10] and in assay [8] was “inactive” throughout.

`O=c1[nH]c(-c2ccc(C(F)(F)F)cc2)nc2c1CSCC2`: the max response in assay [1] is 1.09% (inactive); in assay [2], -17.6% (inactive) and -9.05% (inactive); in assay [3], 9.93% (inactive); in [4] it was -7.54% (inactive). The compound was classed as inactive in assay [3]. The Potency entry in assay [7], in [10], in assay [8] and in assay [9] was “inactive” each time.

In the case of `CNCc1ccc(-c2[nH]c3cc(F)cc4c3c2CCNC4=O)cc1`, in assay [1], the Potency was 11.6 µM (active). Further, the max response was 4.8% (inactive) in assay [2]; 9.78% (inactive) in assay [3]; -1.23% (inactive) and -23.6% (inactive) in assay [4]. Besides, the compound was called inactive in [2] and in [5] (setting [11]). The Potency entry in assay [7] and in [8] was “inactive” throughout.
